Source: PubChem BioAssay AID1851 (National Center for Advancing Translational Sciences (NCATS), 2009)
Several values for one entry are separate records, joined by “and”; a condition that tells them apart may be missing. Equal entries are not always repeated. The campaign covered roughly 16,000 compounds. About 4,000 (25%) were called active. Not shown: some 26% with an inconclusive outcome. Calls come from the whole dose curve; as a rule, active = well fitted curve in the direction sought with a large enough effect; inconclusive = small, poorly fitted or top-dose-only effect, or effect the other way; inactive = no such curve, though single readings can be large or run the other way. Only a sample is shown. The source holds several records for some structures; these can differ, active in one and inactive in another.

target: Cytochrome P450 2C9 (Homo sapiens) (UniProt P11712); test: Cytochrome panel assay with activity outcomes; conditions: recombinant CYP, pro-luciferin dealkylation, luminescence, p450-cyp2c9; series mostly up to 57.1 µM
% is set by controls: 0 for no effect and ±100 for the full control effect.

Sequence of Cytochrome P450 2C9 (Homo sapiens) (P11712 whole entry, looked up): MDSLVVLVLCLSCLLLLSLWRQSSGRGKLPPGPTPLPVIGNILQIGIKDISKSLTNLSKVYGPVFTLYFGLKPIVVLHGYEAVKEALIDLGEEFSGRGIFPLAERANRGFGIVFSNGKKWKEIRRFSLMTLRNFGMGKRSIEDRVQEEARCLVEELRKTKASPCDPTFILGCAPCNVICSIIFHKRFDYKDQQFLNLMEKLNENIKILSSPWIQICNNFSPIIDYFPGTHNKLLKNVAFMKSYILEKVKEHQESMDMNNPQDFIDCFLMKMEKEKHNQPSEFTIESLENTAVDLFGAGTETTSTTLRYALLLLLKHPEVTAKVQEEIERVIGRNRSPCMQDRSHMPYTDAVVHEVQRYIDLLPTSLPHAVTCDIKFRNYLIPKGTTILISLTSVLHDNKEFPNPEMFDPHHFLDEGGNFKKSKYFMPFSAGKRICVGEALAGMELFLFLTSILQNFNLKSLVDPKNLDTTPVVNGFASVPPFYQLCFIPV

| SMILES | AC50 | activity, negative = inhibition |
| --- | --- | --- |
| CC(=O)N1CCC2(CCN(Cc3ccncc3)CC2)CC1 | inactive | – |
| NNc1nncc2ccccc12 | inactive | – |
| OCc1ccc(-c2nn(Cc3ccccc3)c3ccccc23)o1 | 31.6 µM (active) | – |
| O=C(O)C1=C/C(=C(/c2ccccc2)c2cc(C(=O)O)c(O)c3ccccc23)c2ccccc2C1=O | – | 1.25% [at 11.4 µM] (inactive) and -1.88% [at 11.4 µM] (inactive) |
| O=c1[nH]c2ccccc2c2ccccc12 | inactive | – |
| Cc1cccc(C)c1OC[C@H](C)N | inactive | – |
| Cc1ccc(NC(=O)N(Cc2ccco2)C(C)c2ccco2)cc1C (centres undefined) | 12.6 µM (active) | – |
| COC(=O)c1sccc1NC(=O)c1cc(-c2ccc(C)cc2C)nc2ccccc12 | 2.24 µM (active) | – |
| COc1ccc(-n2c(=O)c(-c3cccs3)nc3cncnc32)cc1 | inactive | – |
| OCCNc1nc2ccccc2[nH]1 | inactive | – |
| COc1ccc(C[C@@](C)(N)C(=O)O)cc1OC | – | -19.4% [at 25.6 µM] (inactive) |
| O=C(O)CN1CCN(Cc2ccccc2Cl)C1=O | inactive | – |
| CCNc1ncc2nc(-c3cc(F)cc(F)c3)c(=O)n(CCC#N)c2n1 | inactive | – |
| CCOC(=O)N1CCN(C(=O)c2cnc3n(c2=O)CCS3)CC1 | inactive | – |
| N#Cc1cc(-c2ccccc2)cnc1Sc1ccc(Cl)cc1 | 3.55 µM (active) | – |
| CN(C)Cc1ccccc1-c1nc(N2CCOCC2)c2ccccc2n1 | – | 5.66% [at 2.29 µM] (inactive) |
| OC(c1ccccc1)(c1ccc(F)cc1)C(c1ccccc1)N1CCOCC1 (centres undefined) | 11.2 µM (active) | – |
| CC(=O)Nc1nc(NC(C)=O)c2[nH]c(CO)nc2n1 | – | 15.3% [at 11.4 µM] (inactive) |
| CC1CN(C(=S)NC(=O)c2ccc([N+](=O)[O-])cc2)CC(C)O1 (centres undefined) | inactive | – |
| O=C(OCc1nc2ccccc2s1)c1ccc(Br)s1 | 4.47 µM (active) | – |
| Cc1cccc(NC(=O)CSc2nnnn2C)n1 | inactive | – |
| COc1ccc(CN(C(=O)Cc2cccs2)C(C(=O)NC2CCCC2)c2ccncc2)cc1 (centres undefined) | 5.01 µM (active) | – |
| COc1ccc2c(c1)CCC1C2CC[C@]2(C)[C@H](NCCCCCCN3C(=O)C=CC3=O)CC[C@@H]12 (some centres undefined) | inactive | – |
| CC(C)(C)N1C(=O)[C@H]2[C@H]3[C@H](O)[C@H](O)C/C(=N/NC(=O)OCc4ccccc4)[C@H]3CC[C@@H]2C1=O | – | 16% [at 11.4 µM] (inactive) |

| SMILES | AC50 | activity, negative = inhibition |
| --- | --- | --- |
| COc1ccc(CCC(C)NC2C3CC4CC(C3)CC2C4)cc1 (centres undefined) | inactive | – |
| OCC1CCCN(Cc2ccc(-c3ccccc3)cc2)C1 (centres undefined) | inactive | – |
| O=C(NC(NC(=S)Nc1cc(Cl)ccc1Cl)C(Cl)(Cl)Cl)c1ccco1 (centres undefined) | 0.0447 µM (active) | – |
| CC(=O)CCCCn1c(=O)c2c(ncn2C)n(C)c1=O | inactive | – |
| O=c1c2c(-c3ccc(Cl)cc3)csc2nc2n1CCC2 | 14.1 µM (active) | – |
| COc1ccc(C(=O)N2CCC3(CCN(Cc4cc(C(F)(F)F)cc(C(F)(F)F)c4)CC3)CC2)cc1 | inactive | – |
| N#Cc1cccc(-c2ccc3ncnc(NC4CCNCC4)c3c2)c1 | – | 10.5% [at 2.29 µM] (inactive) |
| COCCNc1nc(-c2cccc(NS(C)(=O)=O)c2)nc2ccccc12 | – | 2.19% [at 2.29 µM] (inactive) |
| CCC(C)NC(=O)c1cnn2c(C)c3c(nc12)CCCC3 (centres undefined) | inactive | – |
| C#CCCCC(=O)Nc1ccccc1 | inactive | – |
| CN(C)CCCc1c2ccccc2nc2ccc(Cl)cc12 | – | 11.6% [at 11.4 µM] (inactive) |
| O=c1c(-c2ccc(F)cc2)nc2cncnc2n1-c1ccccc1 | inactive | – |
| CN(CCO)Cc1ncccc1O | – | -2.29% [at 11.4 µM] (inactive) |
| O=C(C=C1SCCS1)/C=C/c1ccco1 | inactive | – |
| N/C(=N\c1nc2ccccc2o1)NC(=O)c1ccccc1F | 12.6 µM (active) | – |
| Cc1cc2nc(-c3ccc(SCC(=O)N4CCc5ccccc54)nc3)[nH]c2cc1C | 3.55 µM (active) | – |
| Cc1nc2cnc(N3CCN(C)CC3)nc2n(C)c1=O | inactive | – |
| CN(C)CC(O)COc1cccc(OCC(O)CN(C)C)c1 (centres undefined) | inactive | – |
| CCn1c(SCC(=O)N2CCN(S(=O)(=O)c3ccccc3)CC2)nnc1-c1cccs1 | inactive | – |
| N[C@@]1(C(=O)O)CN[C@H](C(=O)O)C1 | inactive | – |
| Cc1noc(C)c1C(=O)N1CCC2(CCCN(C(c3ccccc3)c3ccccc3)C2)CC1 | inactive | – |
| C=CCNC(=O)/C(=C\C=C\c1ccccc1)NC(=O)c1ccc(OCCCC)cc1 | 12.6 µM (active) | – |
| CCCC(O)(CCC)C(=O)NN1CCCCC1 | inactive | – |
| C[N+](C)(C)CC[N+]1(C)Cc2c(Cl)c(Cl)c(Cl)c(Cl)c2C1 | inactive | – |

| SMILES | AC50 | activity, negative = inhibition |
| --- | --- | --- |
| CCCCC(=O)NC(Nc1cc(C)ccn1)(C(=O)OCC)C(F)(F)F (centres undefined) | 22.4 µM (active) | – |
| O=C(c1ccncc1)N1CCC2(CCCN(Cc3ccncc3)C2)CC1 | 5.01 µM (active) | – |
| CSc1nsc(SC)c1NC(=O)OCc1ccccc1 | 10 µM (active) | – |
| COc1ccc(CNc2ncnc3ccc(-c4ccc(C(=O)N(C)C)cc4)cc23)c(OC)c1 | – | 1.99% [at 2.29 µM] (inactive) |
| COc1cccc(Cn2c(=O)c(-c3cccc(C#N)c3)nc3cnc(Nc4ccccc4)nc32)c1 | inactive | – |
| O=C(O)c1ccc2c3c1cccc3c(=O)n1c3ccccc3nc21 | 0.158 µM (active) | – |
| CN(C)CCCN1c2ccccc2Sc2ccc3ccccc3c21 | – | -11.1% [at 11.4 µM] (inactive) |
| Cc1cccc(C)c1NC(=O)C(c1ccc(Cl)cc1Cl)N1CCCCC1 (centres undefined) | 14.1 µM (active) | – |
| NS(=O)(=O)c1cc(C(=O)O)c(Cl)c([N+](=O)[O-])c1Cl | – | 8.24% [at 11.4 µM] (inactive) |
| CCCCOc1ccc(C(=O)N/C(=C\c2ccc(OC)cc2)C(=O)OCc2ccco2)cc1 | 2.82 µM (active) | – |
| O=S(=O)(NCc1cccnc1)c1ccc(Cl)nc1 | inactive | – |
| Cn1c(=O)c(-c2ccc(Cl)cc2)nc2cnc(OCc3ccccc3)nc21 | inactive | – |
| Cc1c(-c2ccccc2)oc2c(C(=O)OCCN3CCCCC3)cccc2c1=O | inactive | – |
| CC(=O)c1cccc(NC(=O)CCC2CCCC2)c1 | 14.1 µM (active) | – |
| COc1ccc(Oc2ncc3nc(-c4cccs4)c(=O)n(C)c3n2)cc1 | 3.16 µM (active) | – |
| c1ccc2c(c1)nnn2CN1CCOCC1 | – | 15.8% [at 11.4 µM] (inactive) |
| Cc1ccc(-n2ncc(N(C)C)c(Cl)c2=O)cc1 | inactive | – |
| CCN(CC)CCCCCCCCOC(=O)c1cc(OC)c(OC)c(OC)c1 | inactive | – |
| Cc1cnc(CNc2ncncc2-c2ccccc2Cl)cn1 | – | 28.2% [at 2.29 µM] (inactive) |
| Cc1ccccc1OCCNc1ccc(C(F)(F)F)cc1[N+](=O)[O-] | 3.55 µM (active) | – |
| CCOc1ccc(NC(=O)N2CCC(c3ccc(C)cc3)C2)cc1 (centres undefined) | inactive | – |
| COc1ccc(C(=O)Nc2scc(-c3ccc(Cl)cc3Cl)c2C(N)=O)cc1 | 0.631 µM (active) | – |
| O=C(COc1ccc(Cl)cc1)N1CCN(Cc2ccc3c(c2)OCO3)CC1 | inactive | – |
| Cc1ccc(-c2ccc(/C=N\NC(=O)c3cc4c(ccc5ccccc54)o3)o2)cc1[N+](=O)[O-] | inactive | – |

| SMILES | AC50 | activity, negative = inhibition |
| --- | --- | --- |
| COc1ccc(NC(=O)N2CCCC3(CCN(S(C)(=O)=O)CC3)C2)cc1 | inactive | – |
| O=C(Nc1ccccc1C(=O)NCCc1ccccc1)c1ccco1 | 2.82 µM (active) | – |
| O=C(O)c1ccc(C(=O)O)c(C(=O)O)c1.[NH-][C@@H]1CCCC[C@@H]1[NH-].[Pt] | – | 0.225% [at 11.4 µM] (inactive) |
| c1ccc(CNc2ccnc(-c3cccnc3)n2)cc1 | – | -12.1% [at 2.29 µM] (inactive) |
| O=C(/C=C/Nc1ccccc1)c1ccc(Oc2ncccn2)cc1 | inactive | – |
| CCOC(=O)c1ccccc1Oc1c(F)c(F)nc(NCCO)c1F | 6.31 µM (active) | – |
| COc1ccc(NC(=O)c2ccc(-c3ccc(-c4noc(C)n4)cc3C)cc2)cc1OCCN(C)C | inactive | – |
| COC(=O)c1ccc(N2CCN(CC(=O)c3ccc(-c4ccccc4)cc3)CC2)c([N+](=O)[O-])c1 | 5.01 µM (active) | – |
| CN(Cc1ccco1)c1nc(-c2ccc3c(c2)OCO3)nc2ccccc12 | – | -18.1% [at 2.29 µM] (inactive) |
| COc1ccc([N+](=O)[O-])cc1NC(=S)NC(NC(=O)Cc1ccc(OC)c(OC)c1)C(Cl)(Cl)Cl (centres undefined) | 1.26 µM (active) | – |
| C[C@H](O)C(=O)C1=Nc2c(nc(N)[nH]c2=O)NC1 | inactive | – |
| Nc1ccc(S(=O)(=O)NCCS(=O)(=O)O)cc1 | – | 9.74% [at 11.4 µM] (inactive) |
| COc1ccccc1CNc1ncncc1-c1cccc(NS(C)(=O)=O)c1 | – | -27.7% [at 2.29 µM] (inactive) |
| CCOc1ccc(/C(O)=C2/C(=O)C(=O)N(CCOCCO)C2c2cccnc2)cc1 (centres undefined) | inactive | – |
| O=C(C1CCN(S(=O)(=O)c2cccc3nsnc23)CC1)N1CCc2ccccc21 | 10 µM (active) | – |
| COc1ccc(C(=O)c2ccc(OC)c(OC)c2)cc1OC | 11.2 µM (active) | – |
| COC(=O)c1ccccc1NS(=O)(=O)c1ccc2c3c(cccc13)C(=O)N2 | 0.178 µM (active) | – |
| O=C(OCCN1CCCCC1)c1c[nH]c2ccccc12 | inactive and 2 µM (active) | – |
| Clc1ccc2c(c1)C1=C(C(c3ccncc3)O2)C(c2ccc(Br)cc2)n2ncnc2N1 (centres undefined) | 1.41 µM (active) | – |
| Cc1ccc(-n2[nH]c(C)c(C=Nc3ccc4[nH]c(=O)[nH]c4c3)c2=O)cc1C | inactive | – |
| Cc1ccccc1CSc1nccn1-c1ccccc1 | 7.08 µM (active) | – |
| COC(=O)[C@H](C)NC(=O)C/C=C\[C@@H](C)[C@H]1C=C[C@H](O)[C@@H](CO)O1 | – | -20.2% [at 11.4 µM] (inactive) |
